“And” between values parts separate entries of the source, which are not always exact repeats. Identical values can stand only once. Results filed as inconclusive are left out. Some compounds were tested as several samples or in several runs, with calls that do not always agree. The source made the active and inactive calls. Rule for the calls, unless noted: active = hit-call score of the fitted dose curve at least 0.9, where 1 is the maximum; inactive = score below 0.9.
Assays:
[1] = biological target: Retinoic acid receptor RXR-alpha (Homo sapiens) (UniProt P19793); test: ATG_RXRa_TRANS: Attagene TRANS-FACTORIAL HepG2 Assay for human Retinoid X Receptor alpha (RXRa) (AID 2283012; active = hit-call score of the fitted dose curve at least 0.9, where 1 is the maximum)
Retinoic acid receptor RXR-alpha (Homo sapiens), sequence (P19793 whole entry, looked up, the tested form may be a part): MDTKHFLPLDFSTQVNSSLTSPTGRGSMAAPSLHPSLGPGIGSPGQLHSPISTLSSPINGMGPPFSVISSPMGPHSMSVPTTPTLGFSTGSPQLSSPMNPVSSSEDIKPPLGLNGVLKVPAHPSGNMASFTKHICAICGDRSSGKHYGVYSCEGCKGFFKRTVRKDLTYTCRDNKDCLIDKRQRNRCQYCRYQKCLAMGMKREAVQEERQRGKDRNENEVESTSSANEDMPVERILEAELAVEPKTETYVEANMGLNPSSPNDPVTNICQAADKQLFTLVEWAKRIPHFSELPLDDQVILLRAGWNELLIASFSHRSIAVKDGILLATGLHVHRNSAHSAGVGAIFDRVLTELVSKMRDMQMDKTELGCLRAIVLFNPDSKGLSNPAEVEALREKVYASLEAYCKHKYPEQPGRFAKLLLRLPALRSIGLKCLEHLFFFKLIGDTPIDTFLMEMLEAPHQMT
Procedure, shortened: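 Transient transfection of human HepG2 with multiple GAL4-UAS reporter constructs; 24 h compound exposure; total RNA isolated, reverse-transcribed, PCR-amplified, 6-FAM labelled, HpaI-cut, resolved by capillary electrophoresis. Positive-direction fit versus DMSO.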

[2] = biological target: human Retinoid X Receptor beta (RXRb), RXRB (gene 6257) (UniProt P28702); test: ATG_RXRb_TRANS: Attagene TRANS-FACTORIAL HepG2 Assay for human Retinoid X Receptor beta (RXRb) (AID 2283013; active = hit-call score of the fitted dose curve at least 0.9, where 1 is the maximum)
human Retinoid X Receptor beta (RXRb), RXRB (gene 6257), sequence (P28702 whole entry, looked up, the tested form may be a part): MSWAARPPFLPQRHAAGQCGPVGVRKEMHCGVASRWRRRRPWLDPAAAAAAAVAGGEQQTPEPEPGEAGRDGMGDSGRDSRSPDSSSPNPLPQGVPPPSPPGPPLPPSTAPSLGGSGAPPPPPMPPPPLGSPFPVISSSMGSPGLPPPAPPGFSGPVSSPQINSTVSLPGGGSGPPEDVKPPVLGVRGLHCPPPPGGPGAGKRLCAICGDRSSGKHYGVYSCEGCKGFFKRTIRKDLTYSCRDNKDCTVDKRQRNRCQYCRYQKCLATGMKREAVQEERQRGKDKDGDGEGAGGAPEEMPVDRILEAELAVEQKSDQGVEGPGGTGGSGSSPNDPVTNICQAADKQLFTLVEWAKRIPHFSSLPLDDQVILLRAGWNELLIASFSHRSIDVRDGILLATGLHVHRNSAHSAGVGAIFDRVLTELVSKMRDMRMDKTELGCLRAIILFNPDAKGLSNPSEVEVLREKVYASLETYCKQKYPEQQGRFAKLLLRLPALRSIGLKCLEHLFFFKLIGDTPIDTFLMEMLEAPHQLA
Procedure, shortened: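 Transfect HepG2 with GAL4-UAS multi-reporter constructs (chimeric NR-Gal4, TRANS format); dose compound 24 h; isolate RNA, RT-PCR, FAM primer extension, HpaI digest; quantify by capillary electrophoresis; positive direction vs DMSO.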

[3] = read-out: E-selectin (Homo sapiens) (UniProt P16581); test: BSK_3C_Eselectin: BioMAP Diversity Plus: 3C Assay for Eselectin Biomarker Activity (AID 2283015); conditions: primary human endothelial cells (HUVEC); actives raise or lower the signal;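 note: cell surface E-selectin protein quantified by ELISA 24 h after dosing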
Procedure, shortened: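 ELISA read-out of E-selectin on endothelial monolayers after 24 h chemical treatment. Human umbilical vein primary cells served as the system, with DMSO defining baseline activity for bidirectional fitting.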

[4] = read-out: Interleukin-1 alpha (IL1a), IL1A (gene 3552); test: BSK_BE3C_IL1a: BioMAP Diversity Plus: BE3C Assay for Interleukin-1 alpha (IL1a) Biomarker Activity (AID 2283016); conditions: primary human bronchial epithelial cells; actives raise or lower the signal
Procedure, shortened: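 BE3C primary human bronchial epithelium; cpd 24 h; IL-1a by ELISA; bidirectional fit vs DMSO; parallel SRB (0.1% SRB, 10% TCA fix, 560 nm) for cytotoxicity.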

[5] = read-out: Monocyte Chemoattractant Protein-1 (MCP1), CCL2 (gene 6347); test: BSK_3C_MCP1: BioMAP Diversity Plus: 3C Assay for Monocyte Chemoattractant Protein-1 (MCP1) Biomarker Activity (AID 2283017); conditions: primary human endothelial cells (HUVEC); actives raise or lower the signal
Procedure, shortened: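 ELISA read-out of MCP-1 from human umbilical vein endothelial cell cultures harvested 24 h post-dosing. Gain or loss of signal was fitted relative to DMSO.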

[6] = read-out: Monocyte Chemoattractant Protein-1 (MCP1), CCL2 (gene 6347); test: BSK_4H_MCP1: BioMAP Diversity Plus: 4H Assay for Monocyte Chemoattractant Protein-1 (MCP1) Biomarker Activity (AID 2283018); conditions: primary human endothelial cells (HUVEC); actives raise or lower the signal
Procedure, shortened: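 ELISA read-out of MCP-1 from human vascular endothelial primary cells taken at 24 hours after compound exposure. Activity was fitted in both directions relative to DMSO, which served as negative control.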

[7] = read-out: Human Leukocyte Antigen - DR isotype (HLADR), HLA-DRA (gene 3122); test: BSK_3C_HLADR: BioMAP Diversity Plus: 3C Assay for Human Leukocyte Antigen - DR isotype (HLADR) Biomarker Activity (AID 2283019); conditions: primary human endothelial cells (HUVEC); actives raise or lower the signal;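 note: ELISA of cell-surface HLA-DR on HUVEC 24 h after dosing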
Procedure, shortened: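 ELISA readout of surface HLA-DR on human umbilical vein endothelium, taken 24 h after chemical treatment. Gain- and loss-of-signal were both fitted relative to DMSO.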

[8] = read-out: Interleukin-8 (IL8), CXCL8 (gene 3576); test: BSK_3C_IL8: BioMAP Diversity Plus: 3C Assay for Interleukin-8 (IL8) Biomarker Activity (AID 2283020); conditions: primary human endothelial cells (HUVEC); actives raise or lower the signal
Procedure, shortened: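 ELISA read-out of IL-8 from human umbilical vein endothelium, measured 24 h after chemical dosing. Activity is expressed relative to DMSO negative control, with both increases and decreases fitted.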

[9] = read-out: Monokine induced gamma interferon (MIG), CXCL9 (gene 4283); test: BSK_3C_MIG: BioMAP Diversity Plus: 3C Assay for Monokine induced gamma interferon (MIG) Biomarker Activity (AID 2283021); conditions: primary human endothelial cells (HUVEC); actives raise or lower the signal
Procedure, shortened: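 Read-out is ELISA detection of MIG on human umbilical vein endothelial cells, taken 24 h after dosing. Gain or loss of signal was scored relative to DMSO controls using bidirectional curve fitting.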

[10] = biological target: human Vitamin D Receptor (VDR), VDR (gene 7421) (UniProt P11473); test: ATG_VDR_TRANS: Attagene TRANS-FACTORIAL HepG2 Assay for human Vitamin D Receptor (VDR) (AID 2283022; active = hit-call score of the fitted dose curve at least 0.9, where 1 is the maximum)
human Vitamin D Receptor (VDR), VDR (gene 7421), sequence (P11473 whole entry, looked up, the tested form may be a part): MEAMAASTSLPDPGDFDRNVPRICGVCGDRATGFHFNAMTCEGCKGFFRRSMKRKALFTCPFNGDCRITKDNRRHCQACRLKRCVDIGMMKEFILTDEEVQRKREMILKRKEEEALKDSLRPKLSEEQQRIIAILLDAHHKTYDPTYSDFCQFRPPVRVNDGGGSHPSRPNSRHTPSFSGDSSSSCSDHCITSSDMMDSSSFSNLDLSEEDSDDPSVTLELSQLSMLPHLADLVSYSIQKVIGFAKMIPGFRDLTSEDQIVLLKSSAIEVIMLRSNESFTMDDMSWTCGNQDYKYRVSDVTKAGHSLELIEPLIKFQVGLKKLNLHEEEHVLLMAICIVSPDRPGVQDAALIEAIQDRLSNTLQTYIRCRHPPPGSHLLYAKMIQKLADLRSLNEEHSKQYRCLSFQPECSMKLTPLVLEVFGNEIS
Procedure, shortened: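 Steps: transfect HepG2 with GAL4-UAS-driven reporter constructs; dose compounds 24 h; isolate RNA, reverse-transcribe, PCR-amplify with 6-FAM-labelled primer extension and HpaI digestion; quantify fragments by capillary electrophoresis relative to DMSO.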

[11] = BSK_3C_SRB: Viability Assessment in the BioMAP Diversity Plus: 3C Assay (AID 2283023); conditions: primary human endothelial cells (HUVEC);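 note: fitted both ways against DMSO so a hit may be signal rise or drop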
Procedure, shortened: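 Absorbance at 560 nm of sulforhodamine B-stained (0.1%) total protein served as a cytotoxicity readout in human umbilical vein endothelial cells, 24 h after chemical treatment. Signal was fitted bidirectionally relative to DMSO.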

[12] = read-out: Matrix Metallopeptidase 1 (MMP1), MMP1 (gene 4312); test: BSK_BE3C_MMP1: BioMAP Diversity Plus: BE3C Assay for Matrix Metallopeptidase 1 (MMP1) Biomarker Activity (AID 2283024); conditions: primary human bronchial epithelial cells; actives raise or lower the signal
Procedure, shortened: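 Human bronchial epithelial cells (BE3C system) exposed to compound for 24 h; MMP1 then quantified by ELISA. Activity was fitted in both directions relative to DMSO.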

[13] = BSK_3C_Vis: BioMAP Diversity Plus: 3C Assay for Morphology Visualization (AID 2283025); conditions: primary human endothelial cells (HUVEC);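 note: fitted both ways so gain or loss versus DMSO counts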
Procedure, shortened: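 Chemicals were added to primary human umbilical vein endothelium, cells were incubated 24 h, and morphology was then visualized by light microscopy. Gain or loss of signal was fitted bidirectionally relative to DMSO.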

[14] = read-out: Pselectin, SELP (gene 6403); test: BSK_4H_Pselectin: BioMAP Diversity Plus: 4H Assay for Pselectin Biomarker Activity (AID 2283026); conditions: primary human endothelial cells (HUVEC); actives raise or lower the signal
Procedure, shortened: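 ELISA read-out of P-selectin on human umbilical vein endothelium after 24 h of dosing. Values derive from bidirectional fitting relative to DMSO. Parallel SRB protein staining flagged overt cytotoxicity.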

[15] = BSK_4H_SRB: Viability Assessment in the BioMAP Diversity Plus: 4H Assay (AID 2283027); conditions: primary human endothelial cells (HUVEC);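 note: cells exposed to compound for 24 h before staining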
Procedure, shortened: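 Human umbilical vein endothelial cells, 24 h after chemical dosing; total protein measured by 0.1% sulforhodamine B staining after 10% TCA fixation, read at 560 nm. Bidirectional fitting against DMSO.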

[16] = BSK_BE3C_SRB: Viability Assessment in the BioMAP Diversity Plus: BE3C Assay (AID 2283028); conditions: primary human bronchial epithelial cells
Procedure, shortened: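 Cells (human bronchial epithelial, primary) are treated with chemicals, and after 24 h the parallel cultures are fixed in 10% TCA. These are then stained with 0.1% SRB and read at 560 nm. Gain or loss of signal is fitted relative to DMSO.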

[17] = read-out: Thrombomodulin, THBD (gene 7056); test: BSK_3C_Thrombomodulin: BioMAP Diversity Plus: 3C Assay for Thrombomodulin Biomarker Activity (AID 2283029); conditions: primary human endothelial cells (HUVEC); actives raise or lower the signal
Procedure, shortened: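 Read-out is ELISA of thrombomodulin on human umbilical vein endothelium 24 h after chemical dosing. Gain or loss of signal is scored relative to DMSO. Overt cytotoxicity is checked in parallel cultures by sulforhodamine B staining.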

[18] = read-out: Urokinase-type plasminogen activator receptor (uPAR), PLAUR (gene 5329); test: BSK_4H_uPAR: BioMAP Diversity Plus: 4H Assay for Urokinase-type plasminogen activator receptor (uPAR) Biomarker Activity (AID 2283030); conditions: primary human endothelial cells (HUVEC); actives raise or lower the signal
Procedure, shortened: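 Cell-surface uPAR ELISA signal, measured 24 h after dosing human umbilical vein endothelial cells, was analyzed with bidirectional fitting relative to DMSO. Parallel SRB staining of total protein tracked overt cytotoxicity.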

[19] = read-out: Vascular endothelial growth factor receptor 2 (Homo sapiens) (UniProt P35968); test: BSK_4H_VEGFRII: BioMAP Diversity Plus: 4H Assay for Vascular endothelial growth factor receptor 2 (VEGFR2) Biomarker Activity (AID 2283031); conditions: primary human endothelial cells (HUVEC); actives raise or lower the signal
Procedure, shortened: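 ELISA read-out of VEGFRII in primary human umbilical vein endothelium, taken 24 h after chemical treatment. Responses are expressed relative to DMSO, with bidirectional fitting.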

[20] = biological target: human Thyroid Receptor alpha (THRa1), THRA (gene 7067) (UniProt P10827); test: ATG_THRa1_TRANS: Attagene TRANS-FACTORIAL HepG2 Assay for human Thyroid Receptor alpha (THRa1) (AID 2283014; active = hit-call score of the fitted dose curve at least 0.9, where 1 is the maximum)
human Thyroid Receptor alpha (THRa1), THRA (gene 7067), sequence (P10827 whole entry, looked up, the tested form may be a part): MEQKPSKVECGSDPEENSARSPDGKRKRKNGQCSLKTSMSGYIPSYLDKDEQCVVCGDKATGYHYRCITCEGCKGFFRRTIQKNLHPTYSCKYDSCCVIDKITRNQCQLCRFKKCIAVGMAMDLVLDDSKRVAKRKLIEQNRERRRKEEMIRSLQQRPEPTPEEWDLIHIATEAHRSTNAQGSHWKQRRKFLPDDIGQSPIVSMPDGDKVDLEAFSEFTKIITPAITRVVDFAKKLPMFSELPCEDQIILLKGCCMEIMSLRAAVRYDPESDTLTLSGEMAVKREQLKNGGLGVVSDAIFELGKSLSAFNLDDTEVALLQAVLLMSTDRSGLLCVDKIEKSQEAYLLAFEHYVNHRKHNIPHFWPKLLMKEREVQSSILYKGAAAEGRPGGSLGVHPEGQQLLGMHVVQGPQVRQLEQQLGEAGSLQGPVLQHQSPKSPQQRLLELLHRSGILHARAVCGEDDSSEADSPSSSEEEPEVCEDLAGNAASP
Procedure, shortened: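 Reporter transcript induction, read by capillary electrophoresis of 6-FAM-labelled RT-PCR products, reflects activity of a transfected THRa1-Gal4 fusion in HepG2 liver cells. Cells were dosed for 24 h; activity was fitted in the positive direction against DMSO.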

Measured: AC50

E-selectin (Homo sapiens), sequence (P16581 whole entry, looked up): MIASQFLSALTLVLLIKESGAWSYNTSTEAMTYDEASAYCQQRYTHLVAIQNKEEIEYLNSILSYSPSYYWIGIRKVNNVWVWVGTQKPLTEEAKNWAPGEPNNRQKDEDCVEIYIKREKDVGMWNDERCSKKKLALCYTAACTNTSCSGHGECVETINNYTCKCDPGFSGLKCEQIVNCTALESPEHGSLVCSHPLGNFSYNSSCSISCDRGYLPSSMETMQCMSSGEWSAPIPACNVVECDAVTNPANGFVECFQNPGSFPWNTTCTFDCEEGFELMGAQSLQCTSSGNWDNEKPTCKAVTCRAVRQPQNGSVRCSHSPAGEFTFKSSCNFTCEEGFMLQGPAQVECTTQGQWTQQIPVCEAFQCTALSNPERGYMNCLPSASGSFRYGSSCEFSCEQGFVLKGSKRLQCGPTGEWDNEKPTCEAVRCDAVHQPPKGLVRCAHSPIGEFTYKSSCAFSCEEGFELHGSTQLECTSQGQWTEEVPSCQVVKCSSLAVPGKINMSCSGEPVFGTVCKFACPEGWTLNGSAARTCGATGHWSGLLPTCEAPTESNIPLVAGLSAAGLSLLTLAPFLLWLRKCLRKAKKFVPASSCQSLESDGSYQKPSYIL

CCCCC=O
not listed: [20]
inactive: all other assays above

CC(C)(C)C1CCCCC1O (stereo not given)
inactive: [1] | [20]

OCC(F)(F)C(F)(F)C(F)(F)C(F)(F)C(F)(F)C(F)(F)C(F)(F)C(F)(F)C(F)(F)C(F)(F)C(F)(F)F
inactive: [1] | [2] | [3] | [4] | [5] | [6] | [7] | [8] | [9] | [10] | [12] | [14] | [15] | [16] | [17] | [18] | [19]
active: [11] 271 nM and 201 nM | [14] 275 nM | [17] 423 nM

CC(C)(O)C(=O)c1ccccc1
inactive: [1] | [2] | [10]

OCC(CO)(CBr)CBr
not listed: [2] | [10]
inactive: all other assays above

CN(C)CCOC(c1ccccc1)c1ccccc1
active: [6] 351 nM | [14] 3970 nM | [18] 2270 nM
not listed: [2] | [10]
inactive: all other assays above
